Compound activity deposited in PubChem by The Scripps Research Institute Molecular Screening Center.
An excerpt weighted towards active compounds, which were near 3.5% of everything screened.
GPR151 ag: activates the human receptor GPR151; Q8TDV0; PathHunter beta-arrestin GPR151 cells, luminescence; activation, % at 11.2 µM; actives 1% (n = 650,000); AID 1508602; in the data active means activation above about 4.9%;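 further: 0% = median of compound wells and 100% = cells with positive control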
FBW7 act: human FBW7 E3 ligase activation, primary screen; Q969H0; AlphaScreen FBW7–phospho-cyclin E peptide binding, activator screen; normalized activity (activation), % at 26.1 µM; actives 0.13% (n = 650,000); AID 1259310; in the data active means normalized activity above about 1.9%;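 further: purified mutant Fbw7 with reduced substrate affinity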
TEAD-YAP inh: TEAD-YAP interaction inhibition; actives 1.4% (n = 640,000); inhibition, % at 9.12 µM; HEK-TIYL cells, TEAD-Gal4/YAP UAS-luciferase luminescence; AID 1259422; in the data active means inhibition above about 32%;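 further: 0% = median of test compound wells and 100% = reference inhibitor wells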
MITF inh: human MITF inhibition, primary screen; actives 0.91% (n = 650,000); O75030; AlphaScreen MITF homodimerization, bead proximity signal; inhibition, % at 2.6 µM; in the data active means inhibition above about 50%;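 further: 0% = vehicle wells with protein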
Target sequence (O75030 whole entry, looked up): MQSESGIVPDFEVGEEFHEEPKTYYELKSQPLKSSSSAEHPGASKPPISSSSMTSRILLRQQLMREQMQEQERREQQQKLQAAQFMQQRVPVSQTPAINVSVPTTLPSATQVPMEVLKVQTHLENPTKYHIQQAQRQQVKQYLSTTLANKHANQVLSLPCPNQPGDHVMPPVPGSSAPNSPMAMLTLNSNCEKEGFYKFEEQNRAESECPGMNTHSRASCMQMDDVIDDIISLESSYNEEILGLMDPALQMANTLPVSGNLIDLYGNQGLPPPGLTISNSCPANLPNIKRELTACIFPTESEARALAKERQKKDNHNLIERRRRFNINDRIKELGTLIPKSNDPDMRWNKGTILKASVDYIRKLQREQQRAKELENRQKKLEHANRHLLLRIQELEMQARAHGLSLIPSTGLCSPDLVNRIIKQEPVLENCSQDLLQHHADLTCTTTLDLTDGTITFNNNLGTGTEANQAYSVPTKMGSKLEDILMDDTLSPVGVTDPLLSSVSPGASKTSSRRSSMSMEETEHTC
MITF confirm: confirmation of human MITF inhibitors. AlphaScreen MITF homodimerization, biotin/His-MITF beads. AID 1259372. shares compounds with MITF inh. actives 16% (n = 4,700). inhibition, % at 2.6 µM;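 active means inhibition above a cutoff derived from the DMSO control wells, cut at about 28% in these data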;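 further: 0% = MITF dimer wells with DMSO only; inhibitors lower the bead chemiluminescence by keeping MITF from dimerizing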
AS interf DR: counter-screen: compounds optically interfering with AlphaScreen; AID 1259373; shares compounds with MITF inh; AlphaScreen optical interference counterscreen, cell-free; actives 6% (n = 480); IC50, µM; call rule not given here
AlphaScreen intf2: AlphaScreen optical interference, counter-screen | shares compounds with MITF inh | LysRS AlphaScreen counterscreen, signal interference, triplicate | inhibition, % at 2.6 µM | actives 7.6% (n = 4,700) | AID 1259376;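 active means inhibition above a cutoff derived from the DMSO control wells, cut at about 30% in these data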
Numbers without * were called inactive; . = no result given.

SMILES	GPR151 ag	FBW7 act	TEAD-YAP inh	MITF inh	MITF confirm	AlphaScreen intf2	others
CCS(=O)(=O)NCC(c1ccco1)S(=O)(=O)c1ccc(C)cc1 (centres undefined)	0.7	1.0	-3.9	17.2	.	.
COc1ccc(CCNC(=O)N2CCN(Cc3nc4ccccc4[nH]3)CC2)cc1	-0.7	-0.9	7.9	8.9	.	.
C[C@H](O)[C@H]1NC(=O)[C@H]2CN(C(=O)NCc3ccccc3)CCN2C1=O	-0.7	0.5	6.2	75.0*	70.8*	-13.2	AS interf DR=>6.48
COCCOC(=O)C1=C(C)NC2=C(C(=O)CC(c3ccc(OC)cc3)C2)C1c1cccc([N+](=O)[O-])c1 (centres undefined)	-0.5	-0.1	15.1	1.7	.	.
CN(C)c1cccc(C(=O)N2N=C(C(F)F)CC2(O)C(F)F)c1 (centres undefined)	-0.6	0.5	9.4	75.0*	12.8	19.2
COc1cc(CN2CCCC(C(=O)N3CCCCCC3)C2)cc(OC)c1OC (centres undefined)	-0.1	-0.1	0.3	61.2*	-6.9	-8.5
CCN(CC)CCN(C)Cc1ccc([N+](=O)[O-])cc1	0.7	-0.3	-8.3	73.0*	8.1	20.7
Fc1ccc(-c2cc(NCCCn3ccnc3)nc(-c3ccccc3)n2)cc1	-1.5	-0.7	7.2	55.2*	33.9*	42.0*
CC(C)CC(=O)N1CCN(Cc2ccco2)CC1	-1.3	0.7	-3.6	58.5*	9.4	12.5
Cc1noc(C)c1S(=O)(=O)N1CCN(Cc2nc(C(C)(C)C)cs2)CC1	1.7	0.0	0.2	0.1	.	.
COc1ccc(C(=O)C2CCN(C(=S)NCC3CCCO3)CC2)cc1 (centres undefined)	-0.9	1.2	9.6	85.5*	12.3	8.3
CCc1ccccc1OCCN1CCN(CC)CC1	0.7	-0.2	-3.8	76.9*	12.0	12.9
COc1cccc(CN2CCCC(C(=O)N3CCc4ccccc4C3)C2)c1 (centres undefined)	1.1	0.0	12.8	60.4*	7.8	13.8
Fc1ccc(CN2CCN(Cc3ccc4c(c3)OCO4)CC2)c(F)c1	-0.6	0.1	0.4	60.9*	0.1	5.7
Cc1ccc(CN2CCC(C(=O)N3CCc4ccccc4C3)CC2)o1	1.5	-0.1	-7.3	54.1*	10.6	17.0
CCOC(=O)c1sc(C)c2c(=O)n(CC(=O)Nc3ccc(C)cc3)nnc12	-0.8	0.1	13.0	22.5	.	.
CC1NC(=O)NC1CCCCCC(=O)OCN1C(=O)c2ccccc2C1=O (centres undefined)	0.2	-0.4	-3.9	118.5*	116.7*	98.6*
COc1cc(CN2CCN(C(=O)c3ccncc3)CC2)cc(OC)c1OC	0.5	0.0	-0.5	72.0*	3.4	-6.2
Fc1cccc(CN2CCN(Cc3ccccn3)CC2)c1	-0.5	0.1	-5.7	70.7*	10.8	24.8
CCOC(=O)C1CCN(Cc2c(Cl)cccc2Cl)CC1	0.0	-0.2	-15.8	27.7	.	.
Cn1cnnc1SCC(=O)NC(=O)Cc1ccccc1	-0.8	-0.1	1.8	-9.9	.	.
OC(CNc1ccc(Br)cc1)Cn1c2ccc(Br)cc2c2cc(Br)ccc21 (centres undefined)	0.1	0.3	3.5	19.2	.	.
COc1ccc(CN2CCC(N3CCCCC3)CC2)cc1	-1.2	-0.3	-9.8	53.5*	16.4	-11.6
O=c1cc(Nc2ccccc2)[nH]c2s[nH]c(=O)c12	1.4	0.3	12.8	10.4	.	.
COC(=O)c1c(C)oc2ccc(N(C(C)=O)S(=O)(=O)c3ccc(C)cc3C)cc12	-0.1	0.0	8.2	10.3	.	.
SMILES	GPR151 ag	FBW7 act	TEAD-YAP inh	MITF inh	MITF confirm	AlphaScreen intf2	others
NC(=O)C(=O)N/N=C1\CCc2ccccc21	-0.1	0.1	-1.8	5.1	.	.
NCCNC(=O)/C(=N\O)c1ccccc1	0.3	0.0	15.4	4.2	.	.
COCCNCC(=O)Nc1nc(C)cs1	0.5	-0.1	-1.8	70.4*	15.4	18.6
CC1CN(CCOc2cccc3ccccc23)CC(C)O1 (centres undefined)	-0.8	-0.1	-0.2	57.5*	10.3	6.0
CN1CCN(CCOc2ccccc2-c2ccccc2)CC1	-1.0	0.1	-1.3	55.3*	4.5	4.7
CCc1ccc(CN2CCN(Cc3ccc(OC)cc3OC)CC2)cc1	-1.4	0.6	-10.2	65.8*	-9.1	-1.6
